About 750 (31%) of roughly 2,400 compounds were called active.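 The calls were made as follows: active = median signal gain over dofetilide-blocked control wells reaching their mean plus 3 SD, so readout 1 at least 0; inactive = the rest.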 This is one part of the list.

Voltage-gated inwardly rectifying potassium channel KCNH2 (Homo sapiens), sequence (Q12809 whole entry, looked up): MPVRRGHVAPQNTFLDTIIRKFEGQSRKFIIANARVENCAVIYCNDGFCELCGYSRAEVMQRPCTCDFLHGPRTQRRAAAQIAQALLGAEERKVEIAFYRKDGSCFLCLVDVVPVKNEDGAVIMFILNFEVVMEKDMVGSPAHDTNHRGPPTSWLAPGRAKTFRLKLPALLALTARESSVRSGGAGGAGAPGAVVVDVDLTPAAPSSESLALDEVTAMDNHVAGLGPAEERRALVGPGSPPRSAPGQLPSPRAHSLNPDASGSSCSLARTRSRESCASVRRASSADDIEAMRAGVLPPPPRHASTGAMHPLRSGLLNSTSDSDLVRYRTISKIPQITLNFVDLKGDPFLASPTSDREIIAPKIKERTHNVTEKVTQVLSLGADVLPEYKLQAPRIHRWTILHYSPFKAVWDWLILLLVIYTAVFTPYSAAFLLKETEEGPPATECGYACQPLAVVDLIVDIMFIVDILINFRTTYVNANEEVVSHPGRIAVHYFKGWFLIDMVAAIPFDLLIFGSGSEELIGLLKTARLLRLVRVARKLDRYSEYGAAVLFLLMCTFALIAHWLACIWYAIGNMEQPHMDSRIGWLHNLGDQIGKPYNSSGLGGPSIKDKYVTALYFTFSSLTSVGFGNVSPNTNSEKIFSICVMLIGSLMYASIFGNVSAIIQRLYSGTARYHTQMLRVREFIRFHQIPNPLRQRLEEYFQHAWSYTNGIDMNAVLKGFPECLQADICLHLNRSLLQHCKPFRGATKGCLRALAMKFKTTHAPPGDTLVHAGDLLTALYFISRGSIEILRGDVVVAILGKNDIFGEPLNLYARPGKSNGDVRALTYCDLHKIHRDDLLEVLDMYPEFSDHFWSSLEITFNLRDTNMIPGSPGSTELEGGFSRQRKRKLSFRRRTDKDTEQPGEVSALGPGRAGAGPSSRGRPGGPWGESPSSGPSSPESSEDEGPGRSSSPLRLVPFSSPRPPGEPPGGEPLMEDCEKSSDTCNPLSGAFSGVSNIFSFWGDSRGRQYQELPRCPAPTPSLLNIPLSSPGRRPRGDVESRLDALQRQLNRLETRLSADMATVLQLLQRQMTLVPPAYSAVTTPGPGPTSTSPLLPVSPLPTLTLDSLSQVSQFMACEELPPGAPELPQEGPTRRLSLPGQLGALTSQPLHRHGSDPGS

This assay concerns the target Voltage-gated inwardly rectifying potassium channel KCNH2 (Homo sapiens) (UniProt Q12809). The assay can be described thus: modulators restoring hERG flux under dofetilide – cell-based, thallium flux, duplicate retest, dofetilide IC70, confirmation (AID 1835). The following applies: hERG cell line, FluxOR thallium flux, dofetilide-blocked; at 10 µM; hits give high values. (In general: Block of hERG is tested as a sign of cardiac risk.)
In the case of `O=C(c1cccc2c1-c1ccccc1C2)N1CCCCC1`, the activity increase over dofetilide control, less the hit threshold was -17% (inactive). Under `COCCCNC(=O)CCc1nnc(Cc2ccc(-c3ccccc3)cc2)o1` stands -16% (inactive); under `Cc1ccc(Nc2nc(C)cs2)cc1`, -16% (inactive); under `Cc1cnc(NC(=O)CN2CCN(c3ccccc3F)CC2)s1`, -5% (inactive). Under `CCCCn1nc(NC(=O)COC)c2cc3ccc(C)cc3nc21` stands -22% (inactive). On to `O=C(NC(=S)Nc1ccccc1)c1cccs1`, for which the activity increase over dofetilide control, less the hit threshold is 12% (active).

For `COc1ccc(/C=C2\SC(=N)N(c3nccs3)C2=O)cc1OC`, the activity increase over dofetilide control, less the hit threshold is 30% (active). Under `O=C(COC(=O)c1cc(NS(=O)(=O)c2cccs2)ccc1O)Nc1cc(Cl)ccc1Cl` stands -4% (inactive). For `CC(Oc1ccc(Br)cc1Br)C(=O)Nc1cccnc1` (stereo unspecified), the activity increase over dofetilide control, less the hit threshold is 9% (active). Then `Cc1ccc(C)n1-n1c(C)nc2scc(-c3ccccc3)c2c1=O`, with -20% (inactive); and `O=C(NC(=S)N(CCCCO)C1CCCCC1)c1sc2ccccc2c1Cl`, with 29% (active).

In the case of `CSc1cccc(NC(=O)CN2C(=O)c3ccccc3S2(=O)=O)c1`, the activity increase over dofetilide control, less the hit threshold was -19% (inactive).

Take `CCc1ccc(NC(=O)C(=O)NNC(=O)c2cccs2)cc1`: the activity increase over dofetilide control, less the hit threshold is 61% (active). Then `COc1cc(/C=C2/C(=O)NN(c3ccccc3)C2=O)cc(Br)c1O`, with -25% (inactive); and `COc1ccc(CCNC(=O)C2CCCN(S(C)(=O)=O)C2)cc1` (stereo unspecified), with -15% (inactive). For the molecule `COc1cccc(NC(=S)NC(C)c2ccc(OC)c(OC)c2)c1` (stereo unspecified), the activity increase over dofetilide control, less the hit threshold is -24% (inactive). Then `CCOC(=O)C1=NN(C(=O)c2ccc(OC)cc2)C(O)(c2ccc(Cl)cc2)C1` (stereo unspecified), with 81% (active); and `CC(C)=CC(=O)OCC(=O)Nc1ccc(SC(F)F)cc1`, with -16% (inactive); and `CCCCNC(=O)N1CCCC(C(=O)c2cc(C)c(OC)c(C)c2)C1` (stereo unspecified), with -22% (inactive). Then `O=C(COc1coc(CN2CCc3ccccc3C2)cc1=O)Nc1cccc(Cl)c1`, with -17% (inactive); and `CCOC(=O)c1c(N2C(=O)Nc3ccccc3N2O)n[nH]c1-c1cccc(Cl)c1`, with -4% (inactive); and `CCOC(=O)c1sc2ncnc(NCc3ccco3)c2c1C`, with 34% (active). Regarding `O=C1C(=O)N(CCN2CCOCC2)C(c2cccnc2)/C1=C(/O)c1ccc(Cl)cc1` (stereo unspecified), the activity increase over dofetilide control, less the hit threshold is -8% (inactive). Then `CC1=NN(c2ccccc2)C(=O)C1C(=O)c1ccc(Cl)cc1` (stereo unspecified), with -5% (inactive). Then `CCc1ccc(S(=O)(=O)NC(=S)NC2CCCCC2)cc1`, with 35% (active); and `CCN1C(=O)/C(=C/N2CCc3ccccc32)SC1=S`, with -9% (inactive); and `Cc1ccc2nc(-c3ccccn3)cc(C(=O)NC3CCN(C)CC3)c2c1`, with -19% (inactive). Then `Cc1cc(NC(=O)/C(C#N)=C/c2ccco2)n(-c2ccccc2)n1`, with -12% (inactive). On to `C=C(C)Cc1c(C)nc(-c2ccccc2)[nH]c1=O`, for which the activity increase over dofetilide control, less the hit threshold is -19% (inactive). Consider `O=c1c2ccccc2[nH]c(=S)n1C1CCCCC1`, for which the activity increase over dofetilide control, less the hit threshold is 2% (active). Under `Cc1cc(C)c(NC(=O)C2CC3CCC2C3)c(C)c1` (stereo unspecified) stands -5% (inactive). Under `O=C(c1ccccc1)N1CCc2ccccc21` stands -6% (inactive); under `C=CCN(CC=C)C(=S)NC(=O)Cc1cccc2ccccc12`, 17% (active); under `Cc1[nH]n2c(=O)cc(C(C)(C)C)nc2c1-c1ccccc1`, 14% (active). Under `Cc1ccc(CNC(=O)CN2C(C)CCCC2C)cc1` (stereo unspecified) stands -7% (inactive); under `N#C/C(=N\Nc1ccccc1F)c1nc(-c2ccccc2)cs1`, -14% (inactive); under `O=C(CNC1CCCCCC1)Nc1ccccc1N1CCOCC1`, -12% (inactive). On to `O=C(NCC1CCS(=O)(=O)C1)Oc1ccccc1` (stereo unspecified), for which the activity increase over dofetilide control, less the hit threshold is -15% (inactive). Take `CCN1C(=O)/C(=C/c2ccc(C)s2)NC1=S`: the activity increase over dofetilide control, less the hit threshold is 14% (active). Under `O=C(COC(=O)c1cc(Br)ccc1O)Nc1cccnc1Cl` stands -14% (inactive). Regarding `CSc1nc2c(c(=O)[nH]1)C(c1ccc(F)cc1)CC(=O)N2` (stereo unspecified), the activity increase over dofetilide control, less the hit threshold was 18% (active). Then `O=C(Nn1c(O)c(C=C2N=c3ccccc3=N2)sc1=S)c1cccc(Cl)c1`, with 33% (active); and `COc1ccc(NC(=O)c2ccc(NC3=NC4CS(=O)(=O)CC4S3)cc2)cc1` (stereo unspecified), with -17% (inactive). As to `CCOC(=O)C1CCN(C(=O)COC(=O)c2nn(C)c(=O)c3ccccc23)CC1`, the activity increase over dofetilide control, less the hit threshold was -23% (inactive). Consider `NC(=O)[C@@H]1CCCN1Cc1nc(Cc2ccccc2Cl)no1`, for which the activity increase over dofetilide control, less the hit threshold was -15% (inactive). Then `Cc1c(C)c2ccc(OCC(=O)N[C@@H](Cc3ccccc3)C(=O)O)cc2oc1=O`, with 2% (active). Then `O=C(O)c1ccccc1NC(=O)C1CCN(S(=O)(=O)c2cccc3nsnc23)CC1`, with -3% (inactive). Then `CC(NC(=O)c1ccc(Br)cc1)c1ccc2c(c1)CCCC2` (stereo unspecified), with 12% (active); and `COc1ccc(C(=O)NNC(=O)C(=O)NC2CCCCC2)cc1`, with 5% (active). Consider `COc1ccccc1NC(=S)N1CCCc2ccccc21`, for which the activity increase over dofetilide control, less the hit threshold is -16% (inactive). Under `O=C(NC(=S)Nc1ccccn1)c1cc(-c2ccccc2)nc2ccccc12` stands 1% (active); under `NS(=O)(=O)c1ccc(Sc2ccc3c(c2)CCC3)nc1`, -2% (inactive); under `Cc1ccc(-c2cc(-c3n[nH]c(=S)o3)c3ccccc3n2)cc1`, 37% (active). Consider `CC(C)(C)c1ccc(/C=N/NC(=S)Nc2cccnc2)cc1`, for which the activity increase over dofetilide control, less the hit threshold was -11% (inactive). Then `O=C(O)CCCN1C(=O)C2C3c4ccccc4C(c4ccccc43)[C@@H]2C1=O` (stereo partly specified), with -15% (inactive); and `O=C1CC(c2ccccc2)c2cccc(F)c21` (stereo unspecified), with -22% (inactive). Then `CCCCCC/C(C)=C1/SC(=S)NC1=O`, with 87% (active); and `CC1CCCC(NC(=S)NC(=O)c2cncc(Br)c2)C1C` (stereo unspecified), with -10% (inactive). Turning to `O=c1ccn(CCCBr)c(=O)[nH]1`, the activity increase over dofetilide control, less the hit threshold was -8% (inactive). Then `CN(CCc1ccccn1)C(=O)CCC1CCCN(C(=O)c2ccsc2)C1` (stereo unspecified), with -5% (inactive); and `O=C(Nc1nnc(-c2ccc3c(c2)CCCC3)o1)C1COc2ccccc2O1` (stereo unspecified), with -12% (inactive); and `CCOc1cc(-n2ncc(C#N)c2N)nc(SC)n1`, with -12% (inactive). Then `CC(C)Oc1cccc(C(=O)N2CCCC2)c1`, with -4% (inactive); and `Cc1ccc(C(=O)CC(=O)c2ccc(C)cc2O)cc1`, with -1% (inactive). For `CC12CCC(C(=O)OC3CCCCC3)(OC1=O)C2(C)C` (stereo unspecified), the activity increase over dofetilide control, less the hit threshold is -17% (inactive). On to `CCn1cc(CCC(=O)NCc2cccc(OC)c2OC)c2ccccc21`, for which the activity increase over dofetilide control, less the hit threshold is -12% (inactive).

The values are drawn from PubChem BioAssay AID1835 (Johns Hopkins Ion Channel Center, 2009).
